Bioassay records as filed in PubChem.
TDP1 inh = TDP1 (human) enzyme inhibition; recombinant TDP1, AlphaScreen DNA substrate cleavage; AID 485290; Potency, µM (top dose mostly 130 µM), for the others: top-dose activity change, negative = inhibition, usual class: inhibitors; hit rate 0.28% among 350,000; Q9NUW8; also: potency is read from the fitted curve at half-maximal effect; nearly all actives have a fitted effect of over 40% in size
Target sequence (Q9NUW8 whole entry, looked up): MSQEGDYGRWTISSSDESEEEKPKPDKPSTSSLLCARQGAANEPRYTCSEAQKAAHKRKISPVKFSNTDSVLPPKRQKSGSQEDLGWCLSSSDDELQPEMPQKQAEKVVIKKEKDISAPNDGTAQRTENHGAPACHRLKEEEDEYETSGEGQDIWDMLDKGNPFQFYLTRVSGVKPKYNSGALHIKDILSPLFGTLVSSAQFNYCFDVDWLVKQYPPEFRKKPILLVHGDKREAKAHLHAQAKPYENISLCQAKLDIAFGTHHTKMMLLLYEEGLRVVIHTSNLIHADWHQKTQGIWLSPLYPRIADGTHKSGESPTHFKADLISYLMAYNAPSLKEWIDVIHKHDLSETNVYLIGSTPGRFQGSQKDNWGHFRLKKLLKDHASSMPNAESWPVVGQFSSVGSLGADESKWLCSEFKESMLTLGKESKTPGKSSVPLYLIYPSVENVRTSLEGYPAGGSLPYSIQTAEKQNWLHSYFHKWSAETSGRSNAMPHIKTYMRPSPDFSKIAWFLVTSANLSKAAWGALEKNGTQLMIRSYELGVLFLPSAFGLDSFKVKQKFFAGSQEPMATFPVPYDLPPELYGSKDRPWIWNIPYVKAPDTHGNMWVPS
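Here, a 5' biotin and 3' phosphotyrosine-FITC DNA oligonucleotide reports Tdp1 activity: intact substrate bridges AlphaScreen beads, while cleavage leaves a 3' phosphate and drops signal. All incubations at room temperature.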
PI5P4K alpha inh = inhibitors of human PI5P4K alpha; P48426; PI5P4Kalpha enzyme, ADP-Glo luminescence, 60 min; hits give low values; max response, %; hit rate 1.2% among 330,000; AID 652105; active = max response of -50% or lower; inconclusive = between -30% and -50%; inactive = -30% or higher; also: value at the top dose of about 77 µM
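ADP-Glo luminescence end-point after a 60 min room-temperature kinase reaction. PI5P4Kalpha and substrate in HEPES pH 7.4 buffer with EGTA, 0.1% CHAPS and 5% DMSO; ATP at 5 microM final.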
Tb PGK inh = T. brucei PGK inhibition | PGK/GAPDH coupled, Kinase-Glo luminescence, 60 min | P07378 | Potency, µM (titrated, usually from 57.5 µM), inactives show at the top dose activity change, negative = inhibition, most hits filed as inhibitors | hit rate 0.043% among 380,000; also: potency is read from the fitted curve at half-maximal effect; nearly all actives have a fitted effect of over 60% in size
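Luminescent ATP detection (Kinase-Glo Plus) follows a 60-minute room-temperature incubation, with wells lacking PGK as controls. Buffer: 100 mM TEA (pH 7.6), 5 mM MgCl2, 0.01% Tween-20. Coupling enzyme GAPDH (100 nM final) supplies unstable 1,3-BPG in-well.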
Tb PFK inh = T. brucei PFK enzyme inhibition; Potency, µM (series often up to 57.5 µM), without a hit: at the highest dose activity, negative = inhibition, hits mostly inhibitors; T. brucei PFK, ADP-Glo luminescence; AID 485367; O15648; hit rate 0.17% among 330,000;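 also: potency is read from the fitted curve at half-maximal effect; 0% = uninhibited 1x PFK enzyme wells and -100% = no-enzyme wells; nearly all actives have a fitted effect of over 60% in size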
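PFK 1.25 nM, F6P 0.5 mM, ATP 0.1 mM, 0.1 M TEA pH 8.0, 5 mM MgCl2, 0.01% Tween20, 0.1% BSA; 45 min RT. ADP-Glo readout. qHTS titration up to 57 uM; curves fitted, compounds curve-classed.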
FEN1 inh = blocks human flap endonuclease 1; P39748; Recombinant FEN1 flap cleavage, fluorescence, 15 min; Potency, µM (doses to about 114 µM), without a hit: at the highest dose activity change, negative = inhibition, most hits filed as inhibitors; hit rate 0.35% among 390,000; AID 588795; also: potency is read from the fitted curve at half-maximal effect; nearly all actives have a fitted effect of over 65% in size
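Enzyme 10 nM, 15 min RT preincubation with compound; start with substrate 50 nM final; reads at 0 and 15 min; qHTS titration, four-parameter Hill fit.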
WRN inhibitor = blocks human WRN helicase; Potency, µM (doses to about 114 µM), inactives show at the top dose activity change, negative = inhibition, hits mostly inhibitors; hit rate 0.46% among 360,000; WRN helicase unwinding, fluorescent forked duplex, kinetic; also: potency is read from the fitted curve at half-maximal effect; nearly all actives have a fitted effect of over 55% in size
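WRN at 20 nM final was preincubated with compound for 15 min at room temperature; reaction started with 100 nM forked duplex oligonucleotide carrying fluorophore and quencher plus 2 mM ATP (final). Unwinding followed kinetically by red fluorescence (ex 525/em 598 nm).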
An asterisk follows results filed as active; i = inactive; ? = inconclusive; / = no result shown; [ ] = dose if it differs, or a comment. An excerpt weighted towards active compounds, which were near 1.5% of everything screened. Unless noted, calls follow the shape of the dose curve; as a rule, active = well fitted curve in the direction sought with a large enough effect; inconclusive = small, poorly fitted or top-dose-only effect, or another doubt; inactive = no such curve, though single readings can be large; an effect the other way counts as inactive or inconclusive. Unless noted, % is scaled to controls: 0 for no effect and ±100 for the full control effect.

SMILES	TDP1 inh	PI5P4K alpha inh	Tb PGK inh	Tb PFK inh	FEN1 inh	WRN inhibitor
Cc1cccc(N2C(=O)/C(=C/c3ccc(CN(CCC#N)S(C)(=O)=O)o3)C(=O)NC2=S)c1	-2%	-56*	-21%	1%	?	28µM*
Cc1ccc(NC(=S)NCCc2cnc[nH]2)cc1C	3%	-7	-4%	-11%	-6%	9%
C=C1C(=O)O[C@@H]2C[C@@H](C)[C@@H]3C=CC(=O)[C@@]3(C)[C@@H](OC(=O)CC(=O)O[C@H]3[C@@H]4C(=C)C(=O)O[C@@H]4C[C@@H](C)[C@@H]4C=CC(=O)[C@]43C)[C@H]12	2%	-66*	?	-27%	?	45µM*
COC(=O)C12CC3=CCC4C(=O)N(c5ccccc5)C(=O)C4C3Cc3ccccc3[C@@H]1CNC2=O (some centres undefined)	6%	/	/	/	/	/
O=C1NC(=O)C(=Cc2cccc(OCCOc3ccccc3)c2)C(=O)N1	/	-52*	-3%	0%	-27%	-23%
CNc1ccc2oc(C[C@@H]3OC4(CC[C@@H]3C)O[C@H]([C@@H](C)C(=O)c3ccc[nH]3)[C@H](C)C[C@H]4C)nc2c1C(=O)O (some centres undefined)	24%	/	/	/	/	/
O=C1NC(=O)C(Sc2ccccc2[N+](=O)[O-])C(=O)N1	14%	-54*	0%	-23%	0%	?
Cc1ccc(N2C(=O)NC(=O)/C(=C\c3cc(C)n(-c4cc(C(=O)O)cc(C(=O)O)c4)c3C)C2=O)cc1	/	-52*	?	-8%	56µM*	?
ClC(Cl)c1ccccc1	13%	/	/	/	/	/
Cc1cccc(N2C(=O)NC(=O)/C(=C\c3cccn3-c3ccc(Cl)cc3)C2=O)c1	0%	-52*	-3%	14%	17%	?
COc1ccc(S(=O)(=O)N2CCOCC2)cc1NC(=O)COC(=O)Cc1ccccc1	0%	5	7%	-1%	12%	-5%
O=C1NC(=O)C(=Cc2ccc(OCCOc3ccc([N+](=O)[O-])cc3)cc2)C(=O)N1	1%	-63*	-18%	-21%	?	-28%[11.6 µM]
Cn1cc(C(=O)OCC(=O)N2CCCCC2)c2ccccc21	-1%	-3	-6%	4%	-3%	2%
C=CCN1C(=O)/C(=C/c2cc(C)n(-c3cccnc3)c2C)C(=O)NC1=S	-4%	-67*	-6%	13%	-1%	?
CCCCCOC(=O)c1ccccc1C(=O)OCCCCC	6%	/	/	/	/	/
O=C(O)CCCC[C@@H]1SC[C@H]2NC(=O)N[C@@H]12	30%[56.1 µM]	/	/	/	/	/
CCOc1ccc2cc(C#N)c(=O)oc2c1	2%	/	/	/	/	/
CCN(CC)C(=O)N[C@H]1C[C@@H]2c3cccc4[nH]cc(c34)C[C@H]2N(C)C1	5%	-75*	-1%	0%	-22%	-6%
O=C1NC(=O)N(c2ccccc2F)C(=O)/C1=C/c1ccc(Oc2ccc([N+](=O)[O-])cn2)cc1	-8%	-52*	-11%	-1%	-31%	-10%
Cc1cccc(N2C(=O)NC(=O)/C(=C\C=C\c3ccco3)C2=O)c1	-4%	-25	-12%	?	?	-34%
CN1C[C@H](C(=O)N[C@]2(C)O[C@@]3(O)[C@H]4CCCN4C(=O)[C@H](Cc4ccccc4)N3C2=O)C[C@H]2c3cccc4[nH]cc(c34)C[C@@H]21	18%	/	/	/	/	/
CCN1C[C@]2(COC)CC[C@H](O)[C@@]34[C@@H]5C[C@H]6[C@@H](OC)[C@H]5[C@](O)(C[C@@H]6OC)[C@@](O)([C@@H](OC)[C@H]23)[C@@H]14	6%[56.1 µM]	/	/	/	/	/
O=C(O)c1ccccc1NS(=O)(=O)c1cccc(N=Nc2c(O)[nH]c(=S)[nH]c2=O)c1	0%	-74*	-3%	?	-10%	-32%
N#Cc1c(/N=C/c2c(O)n(Cc3ccco3)c(=O)[nH]c2=O)sc2c1CCCC2	?	/	/	-4%	?	56µM*
CCOC(=O)c1cc(-c2ccccc2)n(CCCC(=O)Nc2ccc(C)c(C)c2)c1C	8%	/	-9%	/	?	/
SMILES	TDP1 inh	PI5P4K alpha inh	Tb PGK inh	Tb PFK inh	FEN1 inh	WRN inhibitor
O=C(c1c[nH]c2ccc(S(=O)(=O)N3CCOCC3)cc2c1=O)N1CCC2(CC1)OCCO2	-2%	3	i	7%	-2%	3%
CCCCC/C=C\C/C=C\C/C=C\C/C=C\CCCC(=O)OCCN	9%	/	/	/	/	/
C=CCn1c(O)c(/C=N/NC(=O)c2ccncc2)c(=O)[nH]c1=O	/	-50*	6%	2%	4%	-22%
CC(=O)CC(c1ccccc1)c1c(O)c2cccc(O)c2oc1=O (centres undefined)	3%	/	/	/	/	/
ClCc1ccccn1	14%	/	/	/	/	/
C[C@H]1CC[C@@]2(NC1)O[C@@H]1C[C@H]3[C@@H]4CC[C@@H]5C[C@@H](O)CC[C@@]5(C)[C@@H]4CC[C@]3(C)[C@@H]1[C@@H]2C	-6%[21 µM]	/	/	/	/	/
O=C1NC(=O)N(c2cccc(F)c2)C(=O)/C1=C/c1ccc(N2CCOCC2)cc1	-9%	-61*	3%	-15%	-4%	-8%
CC(C)(OO)c1ccccc1	6%	/	/	/	/	/
C=CC[N+]1(C)CCC23c4c5ccc(O)c4O[C@H]2C(=O)CC[C@@]3(O)C1C5 (some centres undefined)	1%	/	/	/	/	/
CC(C)(O)[C@@H]1C2OC(=O)[C@@H]1[C@]1(O)C[C@H]3O[C@]34C(=O)O[C@H]2[C@]14C	7%	/	/	/	/	/
CCCCCCCCn1sccc1=O	0%	-77*	i	?	-12%	-4%
CCN1C(=O)/C(=C\c2ccc([N+](=O)[O-])s2)C(=O)NC1=S	/	/	/	-9%	/	/
O=C1NC(=O)N(c2ccc(Cl)cc2)C(=O)/C1=C\c1ccc(Sc2nc3ccccc3[nH]2)o1	-4%	-87*	-21%	-29%	79µM*	25µM*
C[C@@H]1C[C@@H]2[C@H]([C@H]3C=C(COC(=O)c4ccccc4)[C@@H](O)[C@]4(O)[C@@H](O)C(OC(=O)c5ccccc5)=C[C@@]14C3=O)C2(C)C	9%	/	/	/	/	/
C/C(=N\NC(=O)c1ccccc1)c1c(O)n(C2CCCCC2)c(=O)[nH]c1=O	2%	-51*	i	0%	-3%	-10%
CN(C)c1ccc(C=C2C(=O)NC(=S)NC2=O)cc1	/	-72*	-3%	/	?	35µM*
c1ccc(-c2nc(N3CCOCC3)s[n+]2-c2ccccc2)cc1	0%	-67*	-7%	16%	6%	?
C[C@H]1COC2=C1C(=O)C(=O)c1c2ccc2c1CCCC2(C)C	21%	-52*	-9%	-3%	?	?
O=C(CCl)c1ccccc1	3%	/	/	/	/	/
O=C(N/N=C/c1c(O)n(CCC2=CCCCC2)c(=O)[nH]c1=O)c1ccccc1	7%	-60*	i	0%	-3%	-29%
Cc1ccc(N2C(=O)NC(=O)/C(=C/c3ccc(OC(=O)c4cccs4)cc3)C2=O)cc1	/	/	-6%	15%	15%	50µM*
CNC(=O)O/N=C/C(C)(C)S(C)=O (centres undefined)	16%	/	/	/	-10%	/
CCCCC(=O)N/N=C/c1c(O)n(CCc2ccccc2)c(=O)[nH]c1=O	8%	-58*	i	7%	1%	1%
